Reference: PubChem BioAssay (NCI)
Compounds without any hit were thinned out: in the full panel of roughly 83,000, 20% have a hit.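 Activity criterion: percent growth below 10, measured after cells in 96-well plates were exposed to a single compound concentration for 48 hours.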 The source made the active and inactive calls.

Tests used:
Assay in all cases: NCI-60 one-dose screen, 48 h (100 = growth as untreated, 0 = no growth, -100 = all killed)
Conditions in all cases: 10 µM unless noted
[1] = tested on: NCI-H23 lung
[2] = tested on: NCI-H226 lung
[3] = tested on: NCI-H322M lung
[4] = tested on: HOP-62 NSCLC
[5] = tested on: NCI-H460 lung
[6] = tested on: HOP-92 NSCLC
[7] = tested on: A549/ATCC NSCLC
[8] = tested on: 786-0 renal
[9] = tested on: COLO 205 colon

Measured: growth

COc1cc(/C=C/c2cc(/C=C/c3ccc(O)c(OC)c3)n(C(=O)Cc3ccccc3)n2)ccc1O
inactive: [2] 13.7% | [8] 10.2%
active: [1] 1.94% | [3] 9.62% | [4] 2.82% | [5] 4.69% | [6] -0.112% | [7] 4.22% | [9] -64.3%

CCOC(=O)OCC(=O)[C@@]1(O)CC[C@H]2[C@@H]3CCC4=CC(=O)CC[C@]4(C)[C@H]3[C@@H](O)C[C@@]21C
inactive: [1] 111% | [2] 70.1% | [3] 99.2% | [4] 98.5% | [5] 102% | [6] 72.5% | [7] 74.2% | [8] 108% | [9] 104%

O=C1/C=C/[C@@H](O)[C@@H]2C[C@@H](O)C[C@H]2/C=C/CCC[C@H](CO)O1
active: [2] -63.4% | [8] -59.6% | [9] -71.6%
inactive: [1] 13.5% | [3] 41.7% | [4] 43.6% | [5] 45.1% | [6] 58.3% | [7] 31.3%

NS(=O)(=O)c1ccc(-n2ncc3c(N/N=C/c4ccccc4)ncnc32)cc1
inactive: [1] 80.6% | [2] 107% | [3] 94.6% | [4] 104% | [5] 66.4% | [6] 87.6% | [7] 52% | [8] 93.2% | [9] 97.5%

C[C@H](C(=O)N[C@@H](Cc1ccc(-c2ccccc2)cc1)C(=O)NC1CC(C)(C)NC(C)(C)C1)c1ccc(-c2ccccc2)c(F)c1
active: [1] -42% | [2] -26.7% | [3] -34% | [4] -67.4% | [5] -76.4% | [6] -69.7% | [7] -76.9% | [8] -88.6% | [9] -81.8%

O=C(O)c1ccc2cccnc2c1O
inactive: [3] 12.4% | [4] 13.6% | [7] 10.4%
active: [1] 8.65% | [2] 6.97% | [5] 6.87% | [6] -29.3% | [8] 7.02% | [9] -70.9%

O=C(Oc1ccccc1)C(Br)C(Br)c1ccccc1 (stereo unspecified)
inactive: [1] 112% | [2] 107% | [3] 179% | [4] 107% | [5] 109% | [6] 81.6% | [7] 91.9% | [8] 98.3% | [9] 49.4%

CCCCCCCCCCNCCSS(=O)(=O)O
active: [5] -62.7%
inactive: [1] 86.2% | [2] 102% | [3] 76.7% | [4] 100% | [6] 93.3% | [7] 69.7% | [8] 87.6% | [9] 116%

Cn1c(=O)c2[nH]c(=S)n(Cc3ccccc3)c2n(C)c1=O
inactive: [1] 93.1% | [2] 104% | [3] 118% | [4] 70% | [5] 110% | [6] 91.8% | [7] 95.2% | [8] 102% | [9] 109%

CCOC1Oc2ccccc2C(=O)/C1=N/c1nccs1 (stereo unspecified)
inactive: [1] 95.2% | [2] 84% | [3] 99.7% | [4] 92.7% | [5] 106% | [7] 111% | [8] 100% | [9] 95.1%
active: [6] -23.6%

Nc1nc(Nc2ccccc2SSc2ccccc2Nc2nc(N)nc(-c3ccc(I)cc3)n2)nc(-c2ccc(I)cc2)n1
active: [7] -19.9%
inactive: [1] 47.3% | [2] 69.8% | [3] 81.1% | [4] 26.1% | [5] 54.8% | [6] 107% | [8] 86.9% | [9] 112%

COc1cc(/C=C/C(=O)CC(=O)/C=C/c2ccc(OC(=O)CCNC34CC5CC(CC(C5)C3)C4)c(OC)c2)ccc1OC(=O)CCNC12CC3CC(CC(C3)C1)C2
inactive: [1] 28.5% | [2] 39.8% | [3] 63.4% | [4] 66.9% | [5] 10.3% | [6] 18.5% | [7] 63.1% | [8] 16.7% | [9] 45.9%

O=C(Nc1ccccc1S)c1ccccc1
inactive: [1] 93.3% | [2] 103% | [3] 103% | [4] 120% | [5] 98.7% | [6] 109% | [7] 93.8% | [8] 109% | [9] 119%

Nc1nc2c(nnn2Cc2ccc(Cl)c(Cl)c2)c(=O)[nH]1
inactive: [1] 104% | [2] 96.5% | [3] 82.4% | [4] 90.4% | [5] 104% | [6] 75.5% | [7] 103% | [8] 97.3% | [9] 98.5%

N#Cc1ccc(-c2csc(Nc3ccc4nc5n(c(=O)c4c3)CCC5)n2)cc1
inactive: [1] 105% | [2] 105% | [3] 104% | [4] 108% | [5] 101% | [6] 169% | [7] 101% | [8] 104% | [9] 109%

CC1CN(C2CCCCC2)C(=O)NC1=O (stereo unspecified)
inactive: [1] 114% | [2] 101% | [3] 80.5% | [4] 108% | [5] 114% | [6] 92% | [7] 104% | [8] 110% | [9] 101%

c1ccc2nc(Cn3c[n+](Cc4ccc5ccccc5n4)c4ccccc43)ccc2c1
inactive: [1] 32% | [2] 37.1% | [3] 78.1% | [4] 53.8% | [5] 32.4% | [7] 54% | [8] 66.7%
active: [6] -8.16% | [9] 6.96%

COC(=O)c1cc2c(/C=C3/NC(=S)NC3=O)coc2n1C
active: [6] -38.5%
inactive: [1] 103% | [2] 110% | [3] 87.1% | [4] 89.3% | [5] 115% | [7] 104% | [8] 98.2% | [9] 97.7%

CCCCNCCCN(CCCC)CCCNCCCC
inactive: [1] 104% | [2] 97.3% | [3] 99.5% | [4] 94.9% | [5] 101% | [6] 41.5% | [7] 95.4% | [8] 103% | [9] 100%

Cc1cc(-c2ccccc2)cc(C)n1
inactive: [1] 103% | [2] 102% | [3] 105% | [4] 112% | [5] 112% | [6] 95.4% | [7] 92.7% | [8] 99% | [9] 120%

O=C(Nc1ccccc1OC(=O)c1ccccc1)c1ccccc1
inactive: [1] 70.6% | [2] 104% | [3] 72.3% | [4] 85.2% | [5] 98.1% | [6] 89.5% | [7] 81.3% | [8] 96% | [9] 108%

O=C(COc1ccc(/C=C2\Cc3ccccc3C2=O)cc1)c1ccc(Cl)cc1
inactive: [1] 89.2% | [2] 97.5% | [3] 123% | [4] 101% | [5] 101% | [6] 90.7% | [7] 99.6% | [8] 102% | [9] 117%

Cc1[nH]ccc2cc3nc4ccccc4c3cc12
active: [5] 8.56% | [9] -5.37%
inactive: [1] 39.4% | [2] 27.2% | [3] 19.2% | [4] 34.4% | [6] 31.9% | [7] 14.6% | [8] 44.7%

COc1ccc(-c2c3c(N)nc(-c4ccncc4)nc3nc3c2c(C)nn3-c2ccccc2)cc1
inactive: [1] 59.9% | [2] 74% | [3] 74.3% | [4] 62.6% | [5] 23.4% | [6] 51.4% | [7] 30.8% | [8] 72.6% | [9] 38.6%

CC1(C)CC2(C)CC(=O)C1C(C(=O)O)C2C(=O)O (stereo unspecified)
inactive: [1] 106% | [2] 107% | [3] 104% | [4] 105% | [5] 112% | [6] 113% | [7] 109% | [8] 123% | [9] 107%

Clc1ccc(C2=NN(c3ccc(Cl)cc3)C(c3cccc(Nc4ccnc5cc(Cl)ccc45)c3)C2)cc1 (stereo unspecified)
inactive: [1] 85.2% | [2] 88% | [3] 87.7% | [4] 69.4% | [5] 93.1% | [6] 88% | [7] 70.9% | [8] 85.3% | [9] 72.8%

CCOC(CNCc1cc(C)c2[nH]c3ccccc3c2c1C)OCC
active: [9] -25.4%
inactive: [1] 82.2% | [2] 70% | [3] 83.2% | [4] 98.1% | [5] 89.1% | [6] 64.1% | [7] 81% | [8] 65%

O=C(Nc1ccccc1)c1cc(-n2cnc([N+](=O)[O-])c2)cc(-n2cnc([N+](=O)[O-])c2)n1
inactive: [1] 98.6% | [2] 86.2% | [3] 92% | [4] 102% | [5] 119% | [6] 49.7% | [7] 87% | [8] 102% | [9] 97.4%

O=C1C(=O)/C(=C/c2ccccc2)CCCCCC/C1=C/c1ccccc1
inactive: [1] 42.3% | [2] 101% | [3] 94.5% | [4] 10.3% | [5] 90.4% | [6] 90.3% | [7] 86.1% | [8] 86.6% | [9] 99.6%
